VACV E9 pol inh = vaccinia E9 polymerase processive synthesis inhibitors, primary screen, biochemical, absorbance; Vaccinia virus DNA polymerase (E9) processive complex; in vitro processive DNA synthesis, absorbance read-out; hits give low values; normalized absorbance, % (test concentration not listed); 0.94% of 46,000 active; AID 493162, 2011; in the data active = normalized absorbance mostly below about 85%, no sharp cut-off; inactive = mostly above about 86%
Large screens that a line does not name were inactive. The sample as a whole holds a higher share of hits than the screen did.

O=C1NC(=Nc2ccc(F)cc2)S/C1=C/c1ccc2c(c1)OCO2	none
Brc1ccc(N=Cc2ccc3c(c2)OCCO3)cc1	none
COc1ccc(OC)c2[nH]c(=O)c(CCNC(=O)CC3CCCCC3)cc12	none
O=C(O)c1ccc(-c2ccc(/C=C3\Sc4ccccc4C3=O)o2)cc1	none
COc1cccc(CSCC(=O)NCc2ccccc2Cl)c1OC	none
CCN(CC)c1cc(-c2cccs2)nc(SCC(=O)c2cccs2)c1C#N	none
CCN(Cc1ccccc1)c1ccc(/C=N/n2cnnc2)cc1	none
C[n+]1cc2c3c(ccc2c2ccc4cc5c(cc4c21)OCO5)OCO3	none
O=C1Nc2ccccc2/C1=C/C(=O)c1ccccc1	none
CCCNC(=O)C1CC(c2ccc(F)cc2)=NO1 (configuration not stated)	none
C[C@@]1(CO)[C@H](O)CC[C@@]2(C)[C@H]1CC[C@H]1C[C@@H]3C[C@@]12CC[C@]3(O)CO	VACV E9 pol inh 15.4
CN1CCN(CCNC(=O)c2cc3c(=O)n(C)c4ccccc4c3n2C)CC1	VACV E9 pol inh 62
CCS(=O)(=O)N1CCN=C1SCc1cccc2ccccc12	VACV E9 pol inh 29
O=C(O)CCCC(=O)c1ccccc1	none
CCOc1ccc(-c2nc3ccc(Br)cc3c(C(=O)O)c2C)cc1	none
Cc1cc2c(C(C)C)c(O)c(O)c(C=O)c2c(O)c1-c1c(C)cc2c(C(C)C)c(O)c(O)c(C=O)c2c1O	VACV E9 pol inh 18
Cc1ccc(C(=O)O)cc1NC(=O)c1cccc(Cl)c1	none
Cc1ccc2[nH]c(=O)c(CN(C3CCCCC3)S(=O)(=O)c3ccccc3)cc2c1	none
Nc1nonc1C(=O)NCc1ccco1	none
O=C(c1cc2ccccn2n1)N1CCN(c2ccc(Cl)nn2)CC1	none
c1ccc(OCCSc2nnc3c4ccccc4nc(-c4ccccc4)n23)cc1	none
Cc1sc2c(c1C)CSC(C(=O)NC(C)C)=C2	none
CC1CC(=O)N(N(C)C)C(C#N)(C#N)C1(C#N)C#N (configuration not stated)	none
CC(C(=O)O)N1C(=O)/C(=C/c2ccccc2Cl)SC1=S (configuration not stated)	none
CCOC(=O)c1ccc2c(c1)c(C)c(C)n2Cc1ccccc1	none
Cc1ccc(-c2onc3ccc(Cl)cc23)cc1	none
N#Cc1ccc(C=Nc2ccc(S(N)(=O)=O)cc2)cc1	none
Cc1ccc(N(C2C=CS(=O)(=O)C2)S(=O)(=O)c2ccccc2)cc1 (configuration not stated)	none
O=C(NCc1ccccc1)c1ccc(S(=O)(=O)N2CCCCC2)cc1	none
CCCC1CCC(c2ccc(C(=O)CCN(C)C)cc2)CC1 (configuration not stated)	none
CCn1c2ccccc2n2c(C(=O)OC)c(C)nc12	none
Cc1ccc(N2CC3=C(C2=O)C(c2ccccc2)NC(=O)N3C)cc1C (configuration not stated)	none
CN1C(=O)/C(=C\c2ccccc2)Sc2ccc(C(=O)NC3CCCCC3)cc21	none
Cc1ccc(C=Nc2ccc(Nc3ccccc3)cc2)s1	none
CS(=O)(=O)Nc1nc2n(n1)C(c1ccccc1)C=C(c1ccccc1)N2 (configuration not stated)	none
Cc1ccc(S(=O)(=O)N2CCOC2=O)cc1	none
Cc1cccc2sc(NN)nc12	VACV E9 pol inh 61
O=C(CN1C(=O)/C(=C/c2cccc(Br)c2)SC1=S)NCCc1ccccc1	none
COC(=O)C(CC(=O)c1ccc(Br)cc1)(Cc1ccc(Br)cc1)C(=O)OC	none
CN1/C(=C/C=C/c2oc3ccccc3[n+]2C)Oc2ccccc21	VACV E9 pol inh 89
O=C1NC(=S)S/C1=C\C=C\c1ccccc1	VACV E9 pol inh 86
Cc1ccc(C)c(CSC2=NCCN2C(=O)COc2ccccc2)c1	none
CC(CN1CCNCC1)(NS(=O)(=O)c1ccccc1)c1ccccc1 (configuration not stated)	none
CCOc1cc(C)c2c(=O)c(-c3ccccn3)c(C)oc2c1	none
CC(C)(C)c1cc(/C=C2\SC(=S)NC2=O)cc(C(C)(C)C)c1O	none
CC1CN(S(=O)(=O)c2ccc(N3C(=O)CC4(CCCC4)C3=O)c(Cl)c2)CC(C)O1 (configuration not stated)	none
CCc1ccc2c(c1)c1nc3ccccc3nc1n2CC	none
CCOC(=O)c1c(C)[nH]c(C)c1C(=O)CC#N	none
CCn1c2ccccc2c2cc(/C=N/n3cnnc3)ccc21	VACV E9 pol inh 61
O=C(O)CCc1nc2ccc(C(=O)O)cc2[nH]1	none
Cc1csc(NC(=O)c2ccccc2C(=O)O)c1-c1nc2ccccc2s1	VACV E9 pol inh 72
COC(=O)C1=C(C)N=c2s/c(=C/c3ccc(OC)cc3)c(=O)n2C1c1cccs1 (configuration not stated)	none
O=C1/C(=C/C2CCCO2)CC/C1=C\C1CCCO1 (configuration not stated)	VACV E9 pol inh 14
O=C1Nc2ccccc2/C1=C/C=C/c1ccco1	VACV E9 pol inh 66
CCCC(=O)Oc1c(Sc2ccccc2)c(C)nn1-c1ccccc1	none
c1cc(C(N2CCOCC2)N2CCOCC2)ccn1	none
CC(C)N(Cc1nc(-c2ccccc2)no1)C(=O)C1CCCCC1	none
COc1cc(OC)c(NC(=O)Cc2noc3ccc(C)cc23)cc1Cl	none
CS/C(=C(/C#N)S(=O)(=O)c1ccc(Cl)cc1)N1CCSCC1	none
CC1=C/C(=C/c2ccco2)C(=O)O1	none
O=C(O)c1cccc(-c2ccc(/C=c3/sc4nc5ccccc5n4c3=O)o2)c1	none
CCOc1ccccc1C(=O)NC1CCCCCC1	none
COC(=O)c1ccc(C)c(NC(=O)c2ccncc2)c1	none
CCNc1cccc(C)c1	none
O=C1NC(=O)/C(=C\c2ccccc2)S1	VACV E9 pol inh 74
CN(C(=O)CSC(=S)N1CCCC1)c1ccccc1	none
CC(C)NC(=O)c1ccc2c(Cl)c3c(nc2c1)CCCC3	none
Cc1[nH]n(-c2cccc(Cl)c2)c(=O)c1N=O	VACV E9 pol inh 67
COc1ccc2c(c1OC)C(=O)OC2[C@H]1c2c(cc3c(c2OC)OCO3)CCN1C (some centres not stated)	none
O=C(O)c1ccccc1-c1nc2ccccc2s1	none
Cn1c(=NC(=O)c2nc3ccccc3s2)sc2cc(Cl)ccc21	none
CCc1ccc(-n2cc3c(c(C#N)c2=N)CC(C)(C)CC3=O)cc1	none
CCOc1ccc(N2CCc3c2nc2ccc(Br)cc2c3N)cc1	none
O=C(Nc1cccc(C2=NCCN2)c1)Nc1cccc(C2=NCCN2)c1	VACV E9 pol inh 78.4
O=C(Nc1ccc(F)cc1)c1cc(N2CCN(c3ccc(F)cc3)CC2)nc2ccccc12	none
CCn1c2ccccc2c2nc3ccccc3nc21	VACV E9 pol inh 90
CCCC(C(=O)O)N1C(=O)/C(=C/c2ccc(C)cc2)SC1=S (configuration not stated)	none
Cn1nc(-c2ccccc2)c(/C=N/O)c1Cl	none
O=C(CSc1nnc2sc3ccccc3n12)c1cccs1	none
CN1C(=O)/C(=C/c2ccccc2Cl)Sc2ccc(C(=O)O)cc21	VACV E9 pol inh 46
CCCC1CCC(c2ccc(C(N)=O)cc2)CC1 (configuration not stated)	none
Oc1ccccc1C=Nc1ccccc1O	none
CCCC(C(=O)O)N1C(=O)/C(=C/c2ccccc2Cl)SC1=S (configuration not stated)	VACV E9 pol inh 56
CC(C)(C)c1ccn[nH]1	none
CN(Cn1[nH]c(=O)ccc1=O)c1ccccc1	none

Screens (PubChem)
